This note sets out measurements from PubChem BioAssay AID504834 (National Center for Advancing Translational Sciences (NCATS), 2011).

Hit rate of the full screen: of about 320,000 compounds, about 22,000 (6.9%) were called active. Entries that show only a call come without a potency. Roughly 27% stayed inconclusive and do not appear here. This is one part of a sample in which actives are shown more often than they occur. The call rests on the fitted dose curve; in most records, active means well fitted inhibition curve with a large enough effect; inconclusive means small, poorly fitted or top-dose-only effect, or another doubt; inactive means no such curve, though single readings can be large or run the other way.
Potency means the concentration at half of the fitted maximal effect.

This assay is described as follows: Primary qHTS for delayed death inhibitors of the malarial parasite plastid, 96 hour incubation. The conditions noted are these: P. falciparum luciferase reporter growth; series mostly up to 28.7 µM. The method, boiled down:
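96 h incubation, 37 C, 5% CO2, of luciferase-reporter P. falciparum-infected RBCs (2% hematocrit, 0.05% parasitemia final) with test compounds; endpoint luminescence.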
With `COc1ccc(/C=C2\SC(=O)N(CCC(=O)NC3CCS(=O)(=O)C3)C2=O)cc1` (stereo not drawn), the Potency result was “inactive”.
The result for `O=C(Cc1ccccc1)N1N=C(c2ccncc2)CC1(O)C(F)(F)F` (stereo not drawn) reads 13.1 µM (active).
Regarding `CC(=O)N1CC(=O)N(CC(=O)Nc2ccc(Br)cc2)C1=S`, the Potency entry was “inactive”.
The result for `CC(C)c1ccc(NC(=O)COC(=O)c2ccc(CN3CCCC3=O)cc2)cc1` reads “inactive”; that for `CCCCc1ccc(NC(=O)NCc2cccnc2)cc1`, “inactive”; that for `COc1cc(CN2CCC(C(N)=O)CC2)ccc1OCc1ccccc1`, “inactive”.
The result for `NC(=O)C1CCN(C(=O)c2ccc(F)c(S(=O)(=O)N3CCOCC3)c2)CC1` reads “inactive”; that for `Cc1c(C(C)CCCO)oc(=O)c2c1Oc1c(C)c(C(C)C[C@@H](C)O)oc(=O)c1C2` (stereo partly drawn), “inactive”.
The result for `CCOC(=O)N1CCN(C(=O)CSc2nc(=O)n3cccc(C)c3n2)CC1` reads “inactive”; that for `COc1ccc(NC(=O)CN(C)C(=O)/C=C/c2cn(Cc3ccccc3)nc2-c2cccnc2)cc1`, 9.28 µM (active).
On to `Nc1cc(N)nc(SCc2ccc(Cl)cc2)n1`, for which the Potency entry is “inactive”.
As for `CCCc1c(C(=O)O)cnn1-c1ccc(Cl)cc1`, the entry is “inactive”.
On to `Brc1ccc(OCCn2ccnc2)cc1`, for which the Potency result was “inactive”.
As for `COc1ccc(NC(=O)CCC(=O)Nc2cc(OC)c(NC(=O)c3ccco3)cc2OC)c(OC)c1`, the entry is “inactive”.
The result for `COc1cc(C(=O)N2CCN(C)CC2)cc(OC)c1OC` reads “inactive”; that for `COC(=O)CCC(=O)N1CCCC(CO)(Cc2ccccc2)C1` (stereo not drawn), 0.37 µM (active).
The result for `Cc1ccc(OCc2nc3ccccc3n2C)cc1` reads “inactive”.
Take `COc1cccc(NC(=S)NCc2ccccn2)c1`: the Potency entry is “inactive”.
The result for `COc1ccc(C(C#N)(CC(=O)O)c2cnccn2)cc1OC` (stereo not drawn) reads “inactive”; that for `COc1ccc(C(=O)N(Cc2ccccc2)c2ccc(C)cc2)cc1S(=O)(=O)N1CCOCC1`, “inactive”.
As for `CC1(C)c2[nH]c3ccccc3c2C[C@H]2C(=O)N(N)CC(=O)N21`, the entry is “inactive”; as for `Cc1ccccc1CSCCNC(=O)c1ccc(Cl)c(S(=O)(=O)N2CCOCC2)c1`, 13.1 µM (active); as for `Cc1nn2c(=O)cc(COC(=O)c3ccc(NC(=O)C(C)(C)C)cc3)nc2s1`, “inactive”.
As to `O=C(N/C(=C\c1ccc(O)cc1)C(=O)N1CCCCC1)c1ccccc1`, the Potency result was “inactive”.
As to `O=C(NCCN1CCOCC1)c1ccc(/C=C2\Sc3ccccc3N(Cc3ccc(F)cc3)C2=O)cc1`, the Potency entry is “inactive”.
As for `COc1cccc(C(=O)N2CCC(n3nccc3NC(=O)C3CCOC3)CC2)c1` (stereo not drawn), the entry is “inactive”; as for `COc1ccc(C(CNCC(=O)Nc2ccccc2F)N(C)C)cc1` (stereo not drawn), “inactive”.
As for `O=C(NCc1ccc2c(c1)OCO2)c1sccc1Br`, the entry is “inactive”; as for `Cc1ccc(NNC(=O)c2c(F)cccc2Cl)cc1Cl`, “inactive”.
As for `CCN1CCC2(CCN(Cc3cn[nH]c3-c3ccc(OC)c(F)c3)C2)C1` (stereo not drawn), the Potency was 10.4 µM (active).
On to `Cc1ccc(NC(=O)CSc2nnc(CNC(=O)c3ccccc3F)o2)cc1`, for which the Potency result was “inactive”.
The result for `Cc1cc(C)cc(N(CC(=O)NC2CCCC2)C(=O)CCC(=O)Nc2cc(C)on2)c1` reads “inactive”; that for `Cn1cncc1COC(=O)c1ccc(Cl)cc1`, “inactive”.
For `Cc1cc(N2CCCC2)n2nc(C)c(-c3ccccc3)c2n1`, the Potency entry is “inactive”.
The result for `CCCCCCSc1ccc([C@@H]2[C@@H]3C(=O)N(CC)C(=O)[C@@H]3[C@]3(C(=O)OC)CCCCN23)cc1OC` reads 6.57 µM (active); that for `Cc1ccc(C)c(NC(=O)COC(=O)Cn2c(C)csc2=O)c1`, “inactive”.
As for `O=C(CN(CC1CCCO1)C(=O)CNS(=O)(=O)c1ccc(F)cc1)NCc1ccco1` (stereo not drawn), the entry is “inactive”; as for `CCOCCCNC(=O)c1c[nH]c2cc(C)ccc2c1=O`, “inactive”.
As for `COc1ccc(CNC(=O)c2cc(C(=O)C3CC3)c[nH]2)cc1`, the entry is “inactive”; as for `O=S(=O)(NCCc1ccc(F)cc1)c1cccc2cccnc12`, “inactive”; as for `CCCCC(=O)Nc1c2c(nn1-c1ccc([N+](=O)[O-])cc1)CS(=O)(=O)C2`, “inactive”.
With `O=C(Nc1nnc(S(=O)(=O)N2CCOCC2)s1)c1cccc(Br)c1`, the Potency entry is “inactive”.
Take `CCN(CC(=O)Nc1cc(Cl)ccc1C)C(=O)Cn1c(=O)cnc2ccccc21`: the Potency entry was “inactive”.
As for `Cc1ccc(OCc2nnc(SC3CCc4ccccc4C3=O)n2C)cc1` (stereo not drawn), the figure is 13.1 µM (active).
Take `CC1=NN(C(N)=S)C(=O)C1N=Nc1cc(Cl)ccc1Cl` (stereo not drawn): the Potency entry was “inactive”.
The result for `CN(C)c1ccc(N/C=C/C(=O)C(F)(F)F)cc1` reads 6.57 µM (active).
Regarding `C=CCn1c(=O)c(C(=O)NCc2ccc3c(c2)OCO3)c(O)c2ccccc21`, the Potency result is “inactive”.
As for `N#Cc1ccc(-c2ccc(F)cc2)nc1Sc1ccccc1`, the entry is “inactive”; as for `Cc1ccc2c(c1)N(C(=O)CCC(=O)NCc1cccnc1)CCO2`, “inactive”; as for `Cc1ccc(CSCCNC(=O)CN(c2ccc(F)cc2)S(C)(=O)=O)cc1`, “inactive”.
For `CCn1c(=O)c([N+](=O)[O-])c(NCc2ccc3c(c2)OCO3)c2ccccc21`, the Potency entry is “inactive”.
As for `Cc1nc(N)[nH]c(=O)c1Oc1cccc(C(F)(F)F)c1`, the entry is “inactive”; as for `CCCCN(CC)CCNC(=O)CCNC(=O)Cn1ccc2ccccc2c1=O`, “inactive”.
The result for `CCn1c(=N)n(CC(=O)c2cccc(OC)c2)c2ccccc21` reads “inactive”; that for `COC(=O)CN1C(=O)C(C)(C)Oc2ccc(C(=O)Nc3cccc(OC)c3)cc21`, “inactive”.
As for `COc1ccc(/C=C2\SC(=S)N(CCC(=O)Nc3cccc(C(=O)O)c3)C2=O)cc1OC`, the entry is “inactive”.
For the compound `COc1ccccc1CN(C)C(=O)C1(c2ccc(Cl)cc2)CC1`, the Potency is 9.28 µM (active).
The result for `O=C(NCCCn1ccnc1)c1cc(Br)c(Br)s1` reads “inactive”; that for `COc1cc(NC(=O)C2=CC(c3ccc(C)cc3)=NS(=O)(=O)N2C)cc(OC)c1OC`, “inactive”; that for `COc1ccccc1CCC(=O)OCC(=O)N1CCN(S(=O)(=O)c2ccc(C)cc2C)CC1`, “inactive”.
As for `CCCCCC1CC(COc2ccccc2)OC1=O` (stereo not drawn), the entry is “inactive”; as for `O=C(/C=C(O)/C=C/c1ccc(O)cc1)/C=C/c1ccc(O)cc1`, “inactive”.
As for `Cn1cc(/C=C/C(=O)N2CCCC(C(=O)c3ccc(C(F)(F)F)cc3)C2)cn1` (stereo not drawn), the figure is 10.4 µM (active); as for `O=C(CCN1C(=O)[C@H]2CC=CC[C@H]2C1=O)NCc1nc(-c2ccccc2)no1`, “inactive”; as for `CS(=O)(=O)c1ccc(Cl)c(NC(=O)COC(=O)c2cccc(S(=O)(=O)N3CCCC3)c2)c1`, “inactive”.
Consider `Cc1ccc(SCc2c(C(=O)N/N=C/c3cccnc3)nnn2-c2nonc2N)cc1`, for which the Potency result was “inactive”.
As for `CCOC(=O)CSc1nnc(NC(=O)C2CC(=O)N(c3ccc(F)cc3)C2)s1` (stereo not drawn), the Potency is 14.7 µM (active).
For `N#C/C(=C/c1ccc(Cl)cc1)NC(=O)c1ccccc1`, the Potency is 3.7 µM (active).
As for `CCCCSc1nc2c(c(=O)n1CC)SC(C)C2` (stereo not drawn), the entry is “inactive”; as for `CCOC(=O)CC1(NC(=O)c2cc(COc3cncc(Cl)c3)on2)CCCCC1`, “inactive”; as for `CCCNC(=O)c1ccc(N2CCC3(CC2)CC(c2cccc(Br)c2)=NO3)c(NC(=O)c2ccco2)c1`, 0.37 µM (active).
The result for `CCOC(=O)c1c(NC(=O)CSc2nccc(=O)[nH]2)sc(C)c1C` reads “inactive”; that for `CN1CCN(C2=NCCO2)CC1`, “inactive”; that for `COc1ccc(C(C(=O)NC(C)(C)C)N(C(=O)Cn2nnc3ccccc32)c2ccc(C(C)=O)cc2)cc1O` (stereo not drawn), “inactive”.
As for `CCN(CC)CCNC(=O)c1cc(S(C)(=O)=O)ccc1OC`, the entry is “inactive”; as for `Cc1ccc(OCC(=O)Nc2ccccc2C(=O)NC2CC2)cc1`, “inactive”; as for `COc1ccc(C2CC(c3cccs3)=NN2c2ccccc2)cc1` (stereo not drawn), “inactive”.
As to `COc1ccccc1N1CCN(C(=O)CSc2ncnc3c2cnn3-c2ccc(C)c(C)c2)CC1`, the Potency entry is “inactive”.
As for `CCOc1ccc(NC(=O)N(CC(C)C)CC(C)C)cc1`, the entry is “inactive”; as for `COc1ccc(NC(=O)CSc2nc(SC)ns2)c(OC)c1`, “inactive”; as for `CCOc1cc(N2CCOCC2)c(OCC)cc1NC(=O)COc1cccc2cccnc12`, 9.28 µM (active).
As for `CNC(=O)c1[nH]cnc1C(=O)N[C@@H](CC(C)C)C(=O)OC(C)(C)C`, the entry is “inactive”; as for `COc1ccccc1CSc1nc2ccccc2[nH]1`, “inactive”; as for `CCOc1cc(C(=S)N2CCOCC2)ccc1OS(=O)(=O)c1ccc(Br)cc1`, “inactive”.
The result for `CCNC(=O)CC1C(=O)N(c2ccc(OC)cc2)C(=O)N1CCOC` (stereo not drawn) reads “inactive”; that for `CN(CC1CCCO1)S(=O)(=O)c1ccc(C(=O)Nc2ccc(F)cc2)cc1` (stereo not drawn), “inactive”.
Take `C/C(=N/Nc1ccc(Cl)cc1)c1cnnc(-c2ccccc2)n1`: the Potency is 0.522 µM (active).
As for `CCCN(CCC)S(=O)(=O)c1ccc(C(=O)NNC(=O)c2cc(OC)c(OC)c(OC)c2)cc1`, the entry is “inactive”; as for `CCOc1ccccc1-c1cc(C(=O)N2CCOCC2)c2ccccc2n1`, “inactive”; as for `O=C(NCCCN1CCN(Cc2ccccc2)CC1)C1CCN(S(=O)(=O)N2CCCC2)CC1`, “inactive”.
As for `C[C@@H](NC(=O)OC(C)(C)C)c1nnc(S(=O)(=O)Cc2ccccc2)o1`, the entry is “inactive”.
The result for `CCCn1c(C2CCCN2c2nc(-c3ccc(C)cc3)cs2)nc2cc(Cl)c(N3CCCCC3)cc21` (stereo not drawn) reads 3.29 µM (active); that for `O=c1c(-c2ccccc2)coc2c(CN3CCOCC3)c(O)ccc12`, “inactive”.
`NCCCCCC(=O)N/N=C/c1ccc2nccnc2c1`: the Potency result was “inactive”.
As for `O=C(CN1CCc2cc3c(cc2C1)OCCCO3)Nc1ccccc1`, the entry is “inactive”; as for `CCCCc1nc2cc(C(=O)NCCc3cnn(C)c3)ccc2o1`, 7.38 µM (active).
The result for `CCOCCc1nn2c(=O)cc(CSCC(=O)Nc3cccc(C)c3C)nc2s1` reads “inactive”; that for `O=C(Nc1cccc(Cl)c1)C1CCCN(c2cnccn2)C1` (stereo not drawn), “inactive”; that for `Cc1ccc2nc(Nc3ccccc3)cc(C)c2c1`, “inactive”.
The result for `CCC1Sc2ccc(S(=O)(=O)CCC(=O)NCc3cccs3)cc2NC1=O` (stereo not drawn) reads “inactive”; that for `CC(=O)c1ccc(NC(=O)C2CCCN2S(=O)(=O)c2cccs2)cc1` (stereo not drawn), “inactive”; that for `CCOc1ccc(N(CC)S(=O)(=O)c2cccc3nsnc23)cc1`, 6.57 µM (active).
For the compound `COCCn1c(SCC(=O)Nc2cc(OC)ccc2OC)nc2c(c1=O)SC(C)C2` (stereo not drawn), the Potency result was “inactive”.
